Our source for the outcome and AC50 values is PubChem BioAssay (EPA / NIEHS).

Records with an inconclusive call do not appear. Activity calls are given as the source filed them. The calls were made as follows, unless noted: active = hit-call score of the fitted dose curve at least 0.9, where 1 is the maximum; inactive = score below 0.9.

Experiment [1] in a line: ACEA_ER_80hr: ACEA Biosciences xCELLigence Real-Time Cell Analysis on Estrogen Receptor Agonism for Proliferation (AID 2282667; active = hit-call score of the fitted dose curve at least 0.9, where 1 is the maximum). Conditions: T47D proliferation, impedance (xCELLigence), 80 h. The procedure, abridged:
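Real-time impedance growth kinetics of human T-47D breast cells read 80 h after dosing, gain-of-signal fitted relative to DMSO. Compounds: 1:4 serial series, top final concentration 100 uM, n = 2.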

Experiment [2] in a line: ATG_CRE_CIS: Attagene CIS-FACTORIAL HepG2 Assay for human cAMP Responsive Element (CRE) binding protein 3 (AID 2282926). To be noted: HepG2 CRE cis-reporter, Attagene multiplexed mRNA; actives raise or lower the signal. The procedure, abridged:
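Multiplexed transcription-unit reporters transfected into HepG2; 24 h dosing; RT-PCR/capillary electrophoresis fluorescence read-out; bidirectional fit vs DMSO.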

Experiment [3] has as its target CCAAT/enhancer-binding protein beta (Homo sapiens) (UniProt P17676). The experiment in a line: ATG_C_EBP_CIS: Attagene CIS-FACTORIAL HepG2 Assay for human CCAAT/Enhancer Binding Protein (C/EBP) beta (AID 2282927). Conditions: HepG2 Attagene cis-factorial transcription factor reporter; actives raise or lower the signal. The method, boiled down: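 Endogenous C/EBPb-driven reporter transcripts measured in transfected human HepG2 cells at 24 h via RT-PCR and capillary electrophoresis of labelled fragments. Activity fitted in both directions relative to DMSO baseline.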

A short description of experiment [4]: ATG_CMV_CIS: Attagene CIS-FACTORIAL HepG2 Assay for human CMV (Internal Marker) (AID 2282928).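 Also: endpoint acts as a background internal control marker rather than a target.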 Conditions: HepG2 CMV promoter reporter, transcription factor profiling; actives raise or lower the signal. The method, boiled down:
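After transient transfection of HepG2 with reporter transcription units driven by cis-regulatory promoters, cells receive test chemical for 24 h. Labeled reporter amplicons, digested with HpaI, are sized and quantified by capillary electrophoresis against DMSO.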

The nature of experiment [5]: ATG_DR4_LXR_CIS: Attagene CIS-FACTORIAL HepG2 Assay for human Liver X Receptor (LXR), DR4 submotif (AID 2282929). To be noted: HepG2 Attagene DR4 cis-reporter, mRNA transcription; actives raise or lower the signal. The procedure, abridged:
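Transiently transfected HepG2 liver cells; cis-regulated reporters; 24 h dosing. RT-PCR plus CE read-out of reporter mRNA. DMSO baseline, bidirectional curve fitting.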

The target of experiment [6] is Aryl hydrocarbon receptor (Homo sapiens) (UniProt P35869). The experiment in a line: ATG_Ahr_CIS: Attagene CIS-FACTORIAL HepG2 Assay for human Aryl Hydrocarbon Receptor (Ahr) (AID 2282930). Conditions: HepG2 AhR cis-factorial reporter transcription; actives raise or lower the signal. The method, boiled down: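 Reporter mRNA levels, quantified by RT-PCR and fluorescent capillary electrophoresis, reflect endogenous AhR transcriptional activity in HepG2 cells carrying transfected cis-promoter reporter constructs. Readout at 24 h post-dose; gain or loss fitted against DMSO baseline.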

Experiment [7] is described as follows: ATG_AP_1_CIS: Attagene CIS-FACTORIAL HepG2 Assay for human Activator Protein 1 (AP-1) (AID 2282931). Conditions: HepG2 Attagene cis-factorial AP-1 reporter mRNA; actives raise or lower the signal. The method, boiled down: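 We transfected HepG2 cells transiently with a set of cis-regulated reporter transcription units, dosed them for 24 h, and quantified reporter mRNA via RT-PCR and capillary electrophoresis, scoring gain or loss of signal relative to DMSO.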

Experiment [8] can be described thus: ATG_AP_2_CIS: Attagene CIS-FACTORIAL HepG2 Assay for human Activator Protein 2 (AP-2) (AID 2282932). To be noted: HepG2 AP-2 cis-reporter, Attagene transcription factor profiling; actives raise or lower the signal. The method, boiled down:
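Step one: transient transfection of HepG2 with reporter transcription units. Step two: 24 h chemical exposure. Step three: RNA extraction, RT-PCR, labelled fragment analysis by capillary electrophoresis; DMSO serves as baseline.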

Experiment [9] in a line: ATG_BRE_CIS: Attagene CIS-FACTORIAL HepG2 Assay for human Bone Morphogenetic Protein (BMP) Response Element (BRE) (AID 2282933). To be noted: HepG2 BMP response element reporter, Attagene transcription factor profiling; actives raise or lower the signal. The method, boiled down:
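Fluorescence-labelled reporter cDNA fragments, separated by capillary electrophoresis, gave the signal for this component of a 52-readout multiplex. HepG2 cells were transfected, exposed to chemicals for 24 h, and compared with DMSO using bidirectional fitting.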

For experiment [10], the target named is Retinoic acid receptor alpha (Homo sapiens) (UniProt P10276). As to the kind of experiment: ATG_DR5_RAR_CIS: Attagene CIS-FACTORIAL HepG2 Assay for human Retinoic Acid Receptor Alpha (RARE), DR5 submotif (AID 2282934).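 As to AC50: reporter responds to endogenous RAR alpha beta and gamma in HepG2 not RARA alone.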 To be noted: HepG2 Attagene cis-factorial RARE DR5 reporter, mRNA; actives raise or lower the signal. The procedure, abridged: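 Reporter transcripts from a DR5-regulated unit, measured via RT-PCR plus capillary electrophoresis, reflect endogenous RAR activity in transiently transfected human HepG2 liver cells. Exposure lasted 24 h; gain or loss of signal scored against DMSO.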

The target of experiment [11] is Transcription factor E2F1 (Homo sapiens) (UniProt Q01094). The experiment in a line: ATG_E2F_CIS: Attagene CIS-FACTORIAL HepG2 Assay for human E2F Transcription Factor 1 (AID 2282935). To be noted: HepG2 Attagene cis-reporter, E2F reporter RNA transcripts; actives raise or lower the signal. The procedure, abridged: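 Total RNA from 24 h-treated, reporter-transfected HepG2 cells undergoes DNase I treatment, oligo(dT) reverse transcription, PCR and 6-FAM primer extension before capillary electrophoresis.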

Experiment [12] in a line: ATG_E_Box_CIS: Attagene CIS-FACTORIAL HepG2 Assay for human Enhancer Box (E-box) (AID 2282936). To be noted: HepG2 E-box cis-reporter transcription, actives raise or lower the signal. The procedure, abridged:
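DMSO served as negative control and baseline for bidirectional fitting. Human hepatoma HepG2 cells, transiently transfected with cis-reporter constructs, were dosed 24 h; reporter mRNA read by RT-PCR and capillary electrophoresis.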

Experiment [13] is described as follows: ATG_M_61_CIS: Attagene CIS-FACTORIAL HepG2 Assay for M61 Transcription Factor (Internal Marker) (AID 2282937). Conditions: HepG2 Attagene CIS-FACTORIAL M61 internal marker reporter; actives raise or lower the signal. The method, boiled down:
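Multiplexed reporter mRNA assay, HepG2 human hepatoma cells, 24 h treatment. Signal: FAM-labelled, HpaI-digested RT-PCR fragments by CE. Fit: bidirectional, baseline DMSO.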

Experiment [14] in a line: ATG_EGR_CIS: Attagene CIS-FACTORIAL HepG2 Assay for human Early Growth Response 1 (EGR1) (AID 2282938). Conditions: HepG2 Attagene CIS-FACTORIAL EGR reporter mRNA; actives raise or lower the signal. The procedure, abridged:
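Multiplexed cis-reporter system in human hepatoma HepG2 cells, transiently transfected. Cells are dosed for 24 h; reporter transcripts are amplified, fluorescently tagged and sized by capillary electrophoresis, with DMSO as negative control.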

A short description of experiment [15]: ATG_M_19_CIS: Attagene CIS-FACTORIAL HepG2 Assay for M19 Transcription Factor (Internal Marker) (AID 2282939). Conditions: HepG2 Attagene CIS-FACTORIAL M19 internal marker reporter; actives raise or lower the signal. The procedure, abridged:
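HepG2, MRTU transient transfection, 24 h dosing. Total RNA → RT-PCR → 6-FAM primer extension → HpaI digest → CE fluorescence. Bidirectional curve fit, DMSO negative control.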

A short description of experiment [16]: ATG_ERE_CIS: Attagene CIS-FACTORIAL HepG2 Assay for Estrogen Response Element (ERE) (AID 2282940). Conditions: HepG2 ERE cis-reporter, Attagene RNA transcript; actives raise or lower the signal. The method, boiled down: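 After a 24 h chemical treatment, RNA from reporter-transfected HepG2 cells is reverse-transcribed, PCR-amplified and fluorescently labelled. Fragments separated by capillary electrophoresis give reporter signal; DMSO serves as negative control.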

The nature of experiment [17]: ATG_Ets_CIS: Attagene CIS-FACTORIAL HepG2 Assay for human Erythroblast Transformation Specific (ETS) (AID 2282941). Conditions: HepG2 ETS cis-reporter transcription, actives raise or lower the signal. The procedure, abridged: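 Human HepG2 hepatoma cells were transiently transfected with promoter-driven reporter constructs and treated for 24 hours. Reporter transcripts were quantified by RT-PCR with fluorescent primer extension; bidirectional curve fitting used DMSO as reference.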

In experiment [18] the target is Hepatocyte nuclear factor 3-beta (Homo sapiens) (UniProt Q9Y261). The experiment in a line: ATG_FoxA2_CIS: Attagene CIS-FACTORIAL HepG2 Assay for human Forkhead box A2 (FOXA2) (AID 2282942). To be noted: HepG2 cis-reporter transcription factor activity, 24 h; actives raise or lower the signal. The procedure, abridged: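 Multiplexed cis-element reporter assay in transiently transfected HepG2. Twenty-four hours post-dosing, RNA was reverse-transcribed, amplified, FAM-labelled, HpaI-digested and separated by CE. Activity gain or loss relative to DMSO.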

Experiment [19] in a line: ATG_FoxO_CIS: Attagene CIS-FACTORIAL HepG2 Assay for human Forkhead box O (FoxO) (AID 2282943). To be noted: HepG2 Attagene cis-reporter, FoxO element, mRNA; actives raise or lower the signal. The method, boiled down: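 Endogenous transcription factor activity read from multiplexed cis-promoter reporter transcripts in transiently transfected HepG2, 24 h after dosing. Reporter RNA measured via RT-PCR plus capillary electrophoresis of FAM-labeled products; gain or loss relative to DMSO.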

The nature of experiment [20]: ATG_GATA_CIS: Attagene CIS-FACTORIAL HepG2 Assay for human GATA Binding Protein (AID 2282944). Conditions: HepG2 GATA cis-element reporter, Attagene multiplex mRNA; actives raise or lower the signal. The method, boiled down:
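Cells: HepG2, transiently transfected with cis-regulated reporter transcription units. Exposure: 24 h. Detection: RT-PCR plus capillary electrophoresis of FAM-labeled fragments. Analysis: bidirectional, DMSO as baseline.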

Chain of Aryl hydrocarbon receptor (Homo sapiens) (P35869 whole entry, looked up): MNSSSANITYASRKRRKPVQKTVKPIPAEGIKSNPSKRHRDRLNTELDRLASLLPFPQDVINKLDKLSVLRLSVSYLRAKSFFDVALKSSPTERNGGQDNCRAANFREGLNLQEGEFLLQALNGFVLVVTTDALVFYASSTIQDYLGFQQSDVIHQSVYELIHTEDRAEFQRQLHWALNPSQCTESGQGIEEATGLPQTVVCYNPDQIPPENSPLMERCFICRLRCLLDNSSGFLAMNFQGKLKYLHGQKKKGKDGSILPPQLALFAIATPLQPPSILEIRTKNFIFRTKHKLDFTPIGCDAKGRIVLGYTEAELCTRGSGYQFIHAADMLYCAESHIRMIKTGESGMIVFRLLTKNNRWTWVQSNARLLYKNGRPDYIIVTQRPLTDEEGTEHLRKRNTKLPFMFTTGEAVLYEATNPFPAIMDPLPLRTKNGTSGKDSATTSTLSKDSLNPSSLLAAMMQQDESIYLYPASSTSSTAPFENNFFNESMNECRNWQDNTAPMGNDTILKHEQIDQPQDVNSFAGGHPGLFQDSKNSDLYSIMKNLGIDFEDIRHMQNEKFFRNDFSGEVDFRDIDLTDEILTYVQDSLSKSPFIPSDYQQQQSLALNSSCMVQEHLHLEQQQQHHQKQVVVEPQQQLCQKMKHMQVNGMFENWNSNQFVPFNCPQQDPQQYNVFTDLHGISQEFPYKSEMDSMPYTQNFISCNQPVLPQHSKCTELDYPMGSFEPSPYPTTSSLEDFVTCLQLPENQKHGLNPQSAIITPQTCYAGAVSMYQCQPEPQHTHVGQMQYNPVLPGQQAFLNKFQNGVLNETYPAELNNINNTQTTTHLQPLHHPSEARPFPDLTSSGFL
Chain of Retinoic acid receptor alpha (Homo sapiens) (P10276 whole entry, looked up): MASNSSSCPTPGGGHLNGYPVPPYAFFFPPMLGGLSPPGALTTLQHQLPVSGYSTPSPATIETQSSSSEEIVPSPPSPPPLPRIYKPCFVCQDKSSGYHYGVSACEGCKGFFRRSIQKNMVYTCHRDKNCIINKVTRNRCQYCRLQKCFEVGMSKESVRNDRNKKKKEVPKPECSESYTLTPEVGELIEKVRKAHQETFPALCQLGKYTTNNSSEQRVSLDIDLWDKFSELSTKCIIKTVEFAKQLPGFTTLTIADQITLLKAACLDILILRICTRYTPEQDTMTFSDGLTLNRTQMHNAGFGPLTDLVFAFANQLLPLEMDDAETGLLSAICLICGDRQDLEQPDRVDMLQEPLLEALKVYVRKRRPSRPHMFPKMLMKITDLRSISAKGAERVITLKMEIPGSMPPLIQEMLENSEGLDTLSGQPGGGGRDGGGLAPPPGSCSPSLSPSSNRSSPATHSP
Chain of CCAAT/enhancer-binding protein beta (Homo sapiens) (P17676 whole entry, looked up, the tested form may be a part): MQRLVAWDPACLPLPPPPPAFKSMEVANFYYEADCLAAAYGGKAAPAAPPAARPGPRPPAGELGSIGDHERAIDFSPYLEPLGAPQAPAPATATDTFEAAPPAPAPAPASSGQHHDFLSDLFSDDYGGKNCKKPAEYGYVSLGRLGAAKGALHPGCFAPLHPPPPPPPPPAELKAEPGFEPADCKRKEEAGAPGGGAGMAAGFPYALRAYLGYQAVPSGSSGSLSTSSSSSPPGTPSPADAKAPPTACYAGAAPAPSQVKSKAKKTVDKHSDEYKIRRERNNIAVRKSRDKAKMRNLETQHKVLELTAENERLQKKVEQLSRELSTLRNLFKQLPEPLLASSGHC
Chain of Transcription factor E2F1 (Homo sapiens) (Q01094 whole entry, looked up): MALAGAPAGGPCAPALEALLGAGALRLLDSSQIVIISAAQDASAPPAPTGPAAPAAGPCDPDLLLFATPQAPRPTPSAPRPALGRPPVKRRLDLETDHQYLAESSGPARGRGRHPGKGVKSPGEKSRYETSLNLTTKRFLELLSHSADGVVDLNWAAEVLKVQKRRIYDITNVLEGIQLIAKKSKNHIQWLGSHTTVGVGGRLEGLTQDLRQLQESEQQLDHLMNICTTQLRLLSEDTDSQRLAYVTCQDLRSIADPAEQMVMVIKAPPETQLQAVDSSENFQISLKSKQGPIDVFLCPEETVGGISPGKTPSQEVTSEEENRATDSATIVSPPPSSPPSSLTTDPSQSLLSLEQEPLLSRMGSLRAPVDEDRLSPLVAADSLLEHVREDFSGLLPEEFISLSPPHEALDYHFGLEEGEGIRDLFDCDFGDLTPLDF
Chain of Hepatocyte nuclear factor 3-beta (Homo sapiens) (Q9Y261 whole entry, looked up): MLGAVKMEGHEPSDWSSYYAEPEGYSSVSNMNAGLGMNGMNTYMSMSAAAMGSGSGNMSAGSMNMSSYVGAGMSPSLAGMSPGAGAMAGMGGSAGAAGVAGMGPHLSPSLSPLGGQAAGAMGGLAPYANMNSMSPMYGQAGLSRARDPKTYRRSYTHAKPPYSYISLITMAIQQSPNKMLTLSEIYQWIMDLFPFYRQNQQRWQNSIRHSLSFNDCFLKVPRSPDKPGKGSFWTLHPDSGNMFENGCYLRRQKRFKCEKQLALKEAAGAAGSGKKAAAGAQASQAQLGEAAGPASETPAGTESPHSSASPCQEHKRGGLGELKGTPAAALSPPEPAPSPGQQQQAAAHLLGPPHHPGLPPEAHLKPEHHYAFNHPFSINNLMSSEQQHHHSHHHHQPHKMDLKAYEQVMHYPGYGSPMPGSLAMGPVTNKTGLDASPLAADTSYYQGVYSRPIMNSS

For the molecule `Nc1c(Br)cc([N+](=O)[O-])cc1Br`, the call in [1], in experiment [2], in [3], in [4], in experiment [5] and in experiment [6] was inactive. For the same molecule, the result in experiment [7], in experiment [8], in experiment [9], in experiment [10], in experiment [11] and in [12] was inactive. For the same molecule, the outcome in [13], in experiment [14], in [15], in [16], in [17] and in experiment [18] was inactive. The outcome in experiment [19] and in experiment [20] was inactive.
As for `O=C1C=CC(=O)N1c1ccc(Cc2ccc(N3C(=O)C=CC3=O)cc2)cc1`, the result in experiment [1], in experiment [3], in experiment [4], in experiment [6], in experiment [7] and in experiment [8] was inactive. The result in experiment [11], in experiment [13], in experiment [15], in [16], in experiment [17] and in experiment [18] was inactive. For the same molecule, the call in experiment [19] and in [20] was inactive. The AC50 (usually the concentration giving half of the maximal activity seen) in [2] is 33.4 µM (active); in [5] it was 22.7 µM (active); in [9], 51.2 µM (active); in [10] it was 59.4 µM (active); in experiment [12] it was 44.9 µM (active); in experiment [14] it was 21.4 µM (active).
`Cc1ccc(O)cn1`: the molecule was called inactive in experiment [1], in experiment [2], in experiment [3], in experiment [4], in experiment [5] and in [6]. The molecule was called inactive in experiment [7], in experiment [8], in experiment [9], in [10], in [11] and in experiment [12]. The molecule was called inactive in [13], in [14], in [15], in [16], in experiment [17] and in experiment [18]. The outcome in [19] and in experiment [20] was inactive.
